Screening results deposited in PubChem BioAssay by National Center for Advancing Translational Sciences (NCATS).
Compounds with a hit are over-represented: about 2.9% of the library has one in this group of screens.
KDM5B inh – KDM5B demethylase inhibition; Potency, µM (doses to about 57.7 µM), usual class: inhibitors; Q9UGL1; actives 2.6% (n = 220,000); AID 1347165; KDM5B demethylase, FDH-coupled NADH fluorescence (FDH is formaldehyde dehydrogenase); note: potency is the fitted concentration of half-maximal effect; 0% is about no effect; nearly all actives have a fitted effect of over 70% in size
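qHTS format, multiple compound concentrations. Buffer 50 mM HEPES pH 7.5/0.01% Tween-20; 200 nM KDM5BΔAP final; 10 min compound preincubation; substrate-mix levels 12.5 µM peptide, 25 µM α-KG, 0.25 mM NAD⁺; 30 min RT; ΔRFU.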
IP6K1 inh – inhibitors of human IP6K1 | IP6K1 kinase, ADP-Glo luminescence, 2 h; stronger effect = lower value | Q92551 | actives 0.81% (n = 140,000) | activity change, % (series mostly up to about 58 µM); in the data active = activity change below about -25%; note: % is set by controls: 0 for no effect and ±100 for the full control effect
Target sequence (Q92551 whole entry, looked up): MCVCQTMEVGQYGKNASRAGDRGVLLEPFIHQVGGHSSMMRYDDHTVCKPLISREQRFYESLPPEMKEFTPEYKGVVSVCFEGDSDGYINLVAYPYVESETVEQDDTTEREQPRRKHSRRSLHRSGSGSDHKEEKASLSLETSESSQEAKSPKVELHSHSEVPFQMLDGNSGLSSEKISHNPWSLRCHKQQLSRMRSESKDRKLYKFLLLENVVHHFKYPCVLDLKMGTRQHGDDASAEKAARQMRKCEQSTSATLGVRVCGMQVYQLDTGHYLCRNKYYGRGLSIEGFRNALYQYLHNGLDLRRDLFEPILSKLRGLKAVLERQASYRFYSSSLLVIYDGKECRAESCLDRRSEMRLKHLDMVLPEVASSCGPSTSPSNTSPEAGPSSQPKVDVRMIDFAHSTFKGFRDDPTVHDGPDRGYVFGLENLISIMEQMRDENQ
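ADP-Glo luminescence measures ADP made by human IP6K1 during a 2 h RT reaction with ATP/IP6 (mix at 1.3 mM/130 uM); top library doses 57.5 and 19.1 uM final.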
SNCA viab count – reduces viability of HEK-293 SNCA reporter cells; AID 1671193; HEK-293-SNCA-luc viability, GF-AFC fluorescence, 24 h; actives 0.12% (n = 150,000); Potency, µM (titrated, usually from 57.1 µM), without a hit: top-dose activity change, negative = cytotoxicity, hits mostly cytotoxic;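 note: potency is the fitted concentration of half-maximal effect; 0% = DMSO-treated cells and -100% = medium-only wells without cells; nearly all actives have a fitted effect of over 30% in size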
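HEK-293-SNCA-luc cells (1500/well) plated 24 h, then exposed 24 h to a dilution series; GF-AFC added 30 min at 37C, fluorescence 405/540 nm; normalised to medium-only and DMSO wells, Hill fit.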
SNCA expr inhib – reduces expression of the alpha-synuclein gene; Potency, µM (top dose mostly 57.2 µM), for inactives: at the highest dose activity change, negative = inhibition, usual class: inhibitors; HEK-293 SNCA-luciferase knock-in, luminescence, 24 h; AID 1671194; actives 0.17% (n = 140,000);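 note: potency is the fitted concentration of half-maximal effect; plate controls were DMSO cells for no effect and cell-free wells for full effect; nearly all actives have a fitted effect of over 45% in size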
An asterisk follows results filed as active; i = inactive; ? = inconclusive; / = not tested or not shown; [ ] = remark or other dose. Unless noted, calls come from the whole dose curve; as a rule, active = well fitted curve in the direction sought with a large enough effect; inconclusive = small, poorly fitted or top-dose-only effect, or another doubt; inactive = no such curve, though single readings can be large; an effect the other way counts as inactive or inconclusive.

SMILES	KDM5B inh	IP6K1 inh	SNCA viab count	SNCA expr inhib
COc1nccnc1NC1CCN(C(=O)Cc2ccccc2)CC1	?	-14	-5%	-21%
Cc1ccc([S+](=O)([O-])NC2CCCN(c3ccc4nnc(-c5ccccc5)n4n3)C2)cc1 (centres undefined)	/	-7	/	/
O=C1CC2(CCN(C(=O)c3cnn4ccccc34)CC2)CN1Cc1ccccc1	20µM*	5	-4%	-19%
CC(C)S(=O)(=O)c1oc(-c2cccs2)nc1S(=O)(=O)c1ccc(F)cc1	i	-3	?	14µM*
COc1cccc(-c2nc(N3CCCCCC3)c3ccccc3n2)c1O	i	/	/	/
COc1cccc(C(=O)NC2CCN(Cc3cccc(-c4ccc(F)cc4F)c3)CC2)c1	/	9	/	/
O=C([C@@H]1C[C@H](Oc2ccccc2)CN1C(=O)c1cc2ccccc2[nH]1)N1CCOCC1	?	-4	-4%	65%
CC(C)NC(=O)N[C@H]1CCN2C(=O)c3cc(-c4ccc5c(c4)OCO5)ccc3NC(=O)[C@@H]2C1	32µM*	10	1%	7%
CCOc1nccn2c(-c3ccc(CN4CCN(C(C)=O)CC4)cc3)cnc12	?	-20	-2%[87.6 µM]	-11%[87.6 µM]
Cn1ccc2c(C(=O)NCc3cccnc3)nc(-c3cccc(N4CCOCC4)c3)cc21	i	-8	-14%[87.6 µM]	-14%[87.6 µM]
O=C(CSc1nc2ccc(Cl)cc2o1)c1c[nH]c2ccccc12	i	/	/	/
C[C@@H]1CN(C(=O)c2cc(-c3ccco3)nc3c(Cl)cccc23)C[C@]1(C)O	i	5	-17%	-17%
O=C(NCc1ccccc1Cl)c1ccc2nnc(-c3cc(C(F)(F)F)cc(C(F)(F)F)c3)n2c1	/	-3	-14%	-20%
Cc1ccc(C(=O)NC2CCCN(c3ccc(C(F)(F)F)cn3)C2)cn1 (centres undefined)	i	/	/	/
COc1ccccc1-c1nc(C(=O)NCc2ccc(F)cc2)n2ccncc12	89µM*	-12	?	0%
O=C(NCCc1ccccc1F)c1cc(Br)cn2ccnc12	28µM*	-15	-9%	164%
COc1cccc(N2C(=O)NC(=NC3CCCC3)C23CCCN(CC2CCCCC2)C3)c1 (centres undefined)	i	-21	?	?
Cc1nn(-c2ccc(C(C)(C)C)cc2)c(C)c1[C@@H]1C=C[C@@H](NC(=O)c2ccc(N(C)C)cc2)C1	?	7	-26%	-8%
CC(=O)Nc1ccc(NC(=O)C2CC(=O)N(c3n[nH]c4cccc(F)c34)C2)cc1 (centres undefined)	35µM*	-12	1%	-6%
COc1ccccc1-c1cccc(CN2CCC(NC(=O)c3ccc(C)cc3)CC2)c1	/	5	1%	-1%
O=[S+]1([O-])NCC2(CCCN(Cc3ccc(Cl)cc3)C2)Oc2ncccc21 (centres undefined)	79µM*	18	-3%	-13%
NC(=O)Cn1ccc2cc(OCC3CCN(C(=O)COc4ccccc4)CC3)cnc21	35µM*	-8	-2%[87.6 µM]	17%[87.6 µM]
COCC(=O)N[C@H]1CCN(C(=O)COC)[C@H](C(=O)N[C@H](Cc2c[nH]c3ccccc23)C(=O)OC)C1	22µM*	-5	14%	1%
COc1ccc(-c2cnc(Nc3ccccc3)c3c2CCO3)cn1	40µM*	-14	-10%[87.6 µM]	96%[87.6 µM]
O=C(NC1CCN(c2cc(-c3ccccc3)[nH]n2)CC1)c1ccccc1	i	12	8%	39%
SMILES	KDM5B inh	IP6K1 inh	SNCA viab count	SNCA expr inhib
COc1cncc(Nc2ncc(-c3cccc(F)c3)c3c2OCC3)c1	32µM*	-14	-11%[87.6 µM]	-5%[87.6 µM]
COc1ccc(-c2nc3c(c(=O)[nH]2)CCN(S(=O)(=O)c2cccc4cccnc24)C3)cc1	?	20	3%	1%
CCn1cc(-c2cc3c(cn2)CN(Cc2ccncc2)CCN3)cn1	32µM*	-19	2%[87.6 µM]	-8%[87.6 µM]
Cc1ccc2nc(SCc3nc(-c4ccc(Cl)cc4)no3)[nH]c2c1	i	30	-9%	22µM*
Cc1noc(C)c1-c1cc2cc(C(C)C)oc2c(-c2ccc(CO)cc2)n1	28µM*	-8	-22%[87.6 µM]	6%[87.6 µM]
CC(C)c1nnc(NC(=O)c2nc(S(=O)(=O)Cc3ccccc3)ncc2Cl)s1	?	-3	22µM*	?
Cc1ccc(CN2CCCC(C(=O)N3CCN(c4ccccn4)CC3)CCNC(=O)CC2)s1 (centres undefined)	28µM*	-6	4%	1%
COc1nccnc1NC1CCN(C(=O)Cc2c(C)noc2C)CC1	32µM*	-6	2%	-5%
O=C(c1ccc(-c2cccs2)cc1)N1CCC(C(=O)N2CCOCC2)CC1	/	-7	/	/
COc1ccc(-c2ccc3ncc(Nc4cccnc4OC)n3n2)cc1OC	22µM*	-20	-15%[87.6 µM]	-11%[87.6 µM]
Cc1nn(-c2ccccc2)c2c1C(C(C)C)N(C1CCN(C(=O)C(C)(C)C)C1)C2=O (centres undefined)	/	-6	/	/
CCc1c(C)sc(NC(=O)/C=C/c2ccc(OC)cc2)c1C#N	i	/	/	/
Cc1ccc(C(=O)NC2CC2)cc1NC(=O)CC1C=CCC1 (centres undefined)	i	/	/	/
CC1(COc2ccccc2)COc2ccc(C(=O)NCc3ccco3)cc2N1 (centres undefined)	?	-3	-8%[87.6 µM]	-7%[87.6 µM]
CC1(C)CCCC(C)(C#CCN(Cc2ccccc2)Cc2ccccc2)O1 (centres undefined)	i	/	/	/
Cc1nn(-c2ccccc2)c2c1C(C1CC1)N(CC1CN(C(=O)C3CCCC3)C1)C2=O (centres undefined)	/	-14	/	/
COc1ncccc1-c1cc2c(nc1-c1ccccc1)nc(C(=O)NCCN(C)C)n2C	16µM*	16	?	1%[87.6 µM]
CCOC(=O)c1ccc(S(=O)(=O)NCc2ccco2)cc1	i	/	/	/
Cc1nccn1CC(=O)N1CCCn2cc(-c3cccc(C#N)c3)nc21	?	3	1%	-4%
Cc1ccc(NC(=O)N2Cc3[nH]cnc3C[C@H]2c2nc(-c3ccc4ccccc4c3)no2)cc1	22µM*	18	-28%	101%
CC1CCN(C(=O)CCC[C@H]2NC[C@@H]3C[C@H]2CN(Cc2ccccc2)C3)CC1	7.9µM*	-11	2%	8%
Cc1cc(C)c(C#N)c(N2CCC3(CCC(=O)N(CC(C)O)C3)CC2)n1 (centres undefined)	28µM*	21	-10%	2%
O=C1CN(C(=O)CCc2ccccc2)CC(O)CN1CCCc1ccccc1 (centres undefined)	/	-1	/	/
Cc1ccc(-c2ccc3nnc(CNC(=O)c4cnccn4)n3n2)cc1	13µM*	13	8%	-1%
CN(C)C(=O)c1nc(C(C)(C)C)c2ccccn12	112µM*	-7	5%[87.6 µM]	-16%[87.6 µM]
CN1CCN(c2ccc3ncc(Nc4ccc5c(c4)OCCO5)n3n2)CC1	i	7	-7%[87.6 µM]	-23%[87.6 µM]
COc1nc2nc(CCc3ccccc3)n(C)c2cc1-c1cccc(CO)c1	35µM*	3	-22%[87.6 µM]	49%[87.6 µM]
